This is part of a sample that, as a whole, favours compounds with a hit. Of some 79,000 tested, about 15% had one in any assay. Calls of active or inactive are those of the source. Rule as the data show it: active = growth inhibition above about 70%; inactive = the rest.
Test: NCI Yeast Anticancer Drug Screen. Data for the mlh1 strain (AID 171);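 also: 0% = growth of vehicle-treated control cultures of the same strain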
Conditions: S. cerevisiae mlh1 strain growth inhibition, hits give high values
Protocol: Growth inhibition of yeast strains with defined genetic alterations is measured as a screen for potential anti-cancer activity. Selected strains with alterations in DNA damage repair or cell cycle control were exposed to compounds and growth inhibition was measured relative to vehicle treated controls. The strain used in this assay is mlh1

Measured: growth inhibition

CN(NC(=O)/C(=C/c1ccc(O)cc1)NC(=O)c1ccccc1)c1ccnc2cc(Cl)ccc12
active: at 100.0 µM 81%
inactive: at 1.2 µM 1% | at 3.7 µM 4% | at 11.0 µM 21% | at 33.0 µM 64%

Nc1nc2c(c(=O)[nH]1)NC(CCNc1ccc(C(=O)O)cc1)CN2 (stereo not given)
inactive: at 1.2 µM 0% | at 3.7 µM -1% | at 11.0 µM 0% | at 33.0 µM 0% | at 100.0 µM 15%

CN(C)c1ccc(/C=C/c2ccnc3ccccc23)cc1N
inactive: at 1.2 µM -3% | at 3.7 µM -3% | at 11.0 µM -1% | at 33.0 µM 7% | at 100.0 µM 42%

BrCc1ccccc1C(c1ccccc1)c1ccccc1
inactive: at 1.2 µM 10% | at 3.7 µM 68%
active: at 11.0 µM 97% | at 33.0 µM 97% | at 100.0 µM 96%

COc1ccc(N)c2c1C(=O)c1ccccc1C2=O
active: at 100.0 µM 94%
inactive: at 1.2 µM -5% | at 3.7 µM -9% | at 11.0 µM 1% | at 33.0 µM 46%

CC[C@@]1(OC(=O)CN(C)C)C(=O)OCc2c1cc1n(c2=O)Cc2cc3c(N)cccc3nc2-1
inactive: at 1.2 µM -1% | at 3.7 µM -2% | at 11.0 µM 1% | at 33.0 µM 28% | at 100.0 µM 55%

CCOC(=O)C1=C(C)NC(C)=C(C(=O)OCC)C1c1ccccc1Cl
active: at 100.0 µM 93%
inactive: at 1.2 µM -38% | at 3.7 µM -31% | at 11.0 µM -25% | at 33.0 µM 41%

COC(=O)c1ccc2c(c1)Cc1ccccc1-2
inactive: at 1.2 µM -3% | at 3.7 µM 9% | at 11.0 µM 2% | at 33.0 µM -11% | at 100.0 µM 8%

Source: PubChem BioAssay (NCI)
